Screening data (PubChem BioAssay)
Rows were chosen to be rich in hits. Some 3.5% of all compounds tested hit in one or more screens of this group.
FBW7 activator – activators of human E3 ligase FBW7 | normalized activity (activation), % at 26.1 µM | AID 1259310 | 650,000 tested, 0.13% active | AlphaScreen FBW7–phospho-cyclin E peptide binding, activator screen | Q969H0; in the data active = normalized activity above about 1.9%;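 note: purified mutant Fbw7 with reduced substrate affinity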
GPR151 activ – activators of human GPR151; Q8TDV0; PathHunter beta-arrestin GPR151 cells, luminescence; activation, % at 11.2 µM; 650,000 tested, 1% active; AID 1508602; in the data active = activation above about 4.9%;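 note: 0% = median of compound wells and 100% = cells with positive control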
Target sequence (Q8TDV0 whole entry, looked up): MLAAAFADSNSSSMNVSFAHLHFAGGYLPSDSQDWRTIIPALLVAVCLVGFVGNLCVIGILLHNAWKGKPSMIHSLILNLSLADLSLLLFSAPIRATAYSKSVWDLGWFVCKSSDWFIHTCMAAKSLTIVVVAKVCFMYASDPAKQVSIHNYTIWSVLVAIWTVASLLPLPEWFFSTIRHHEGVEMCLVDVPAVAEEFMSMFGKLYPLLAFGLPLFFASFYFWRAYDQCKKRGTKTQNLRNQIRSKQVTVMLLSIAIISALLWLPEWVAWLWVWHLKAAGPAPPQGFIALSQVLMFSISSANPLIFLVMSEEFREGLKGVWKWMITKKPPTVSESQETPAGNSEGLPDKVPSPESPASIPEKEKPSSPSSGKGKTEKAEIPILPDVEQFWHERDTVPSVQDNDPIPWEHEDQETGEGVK
MITF primary – blocks human microphthalmia-associated transcription factor. AlphaScreen MITF homodimerization, bead proximity signal. inhibition, % at 2.6 µM. 650,000 tested, 0.91% active. AID 1259374; in the data active = inhibition above about 50%;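 note: 0% = vehicle wells with protein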
TEAD-YAP inh – TEAD-YAP interaction inhibition; HEK-TIYL cells, TEAD-Gal4/YAP UAS-luciferase luminescence; inhibition, % at 9.12 µM; 640,000 tested, 1.4% active; AID 1259422; in the data active = inhibition above about 32%;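 note: 0% = median of test compound wells and 100% = reference inhibitor wells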
GPR151 conf act – confirmation of human GPR151 activators | shares compounds with GPR151 activ | GPR151 PathHunter beta-arrestin cells, luminescence, 90 min; % of EA-reagent control over plate median | activation, % at 11.2 µM | 6,700 tested, under 10 active;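 active = mean percent activation across replicates above the confirmation screen cutoff of 4.91%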
GPR119 ag – activates human GPR119 in a GPR151 counter-screen; GPR119 PathHunter beta-arrestin cells, luminescence, 90 min; 0 = compound-well median, 100 = enzyme-acceptor control; 6,700 tested, 0.3% active; shares compounds with GPR151 activ; AID 1508611; activation, % at 11.2 µM;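 active = mean percent activation in the counterscreen above 29.09%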;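 note: counterscreen on off-target GPR119 to flag nonselective hits from the GPR151 activator screen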
* hit, by the source's call; nt = no result given.

SMILES | FBW7 activator | GPR151 activ | MITF primary | TEAD-YAP inh | GPR151 conf act | GPR119 ag
CCOc1ccc(NC2SC(=O)NC2=O)cc1 (stereo unspecified) | 0.1 | 5.0* | -2.5 | 9.4 | -0.6 | -9.1
NC(=O)c1ccc(-c2nc3ccc(C(=O)NCCOc4ccccc4)cc3s2)cc1 | 0.1 | 5.7* | -1.6 | -32.8 | -0.2 | -2.8
CCCNc1cc(-c2csc3ccccc23)nc(N)n1 | -0.1 | 0.1 | 2.7 | 5.3 | nt | nt
CC(=O)N(CC12CC3CC(CC(C3)C1)C2)C1CC(=O)N(c2ccc(F)cc2)C1=O (stereo unspecified) | 0.2 | 0.9 | -12.5 | -5.0 | nt | nt
CSc1nc2sccn2c(=O)c1C(=O)NCc1ccccc1Oc1ccccc1 | 0.3 | 17.3* | 6.1 | 7.5 | 1.7 | 5.7
Cc1cc(C)n2c(SCCO)nnc2n1 | 0.1 | 5.6* | 8.5 | 9.5 | 0.5 | -6.1
COC(=O)c1ccc(NC(=O)CCN2C(=O)c3ccccc3C2=O)cc1 | -0.1 | 3.4 | -17.8 | 0.4 | nt | nt
CC1=CC(C)(C)N(C(=O)CN2C(=O)CCC2=O)c2cc(C)ccc21 | -0.2 | 11.8* | 5.4 | 3.3 | -0.6 | -11.9
Cc1ccc(N2C(=O)c3cccc4c(Cl)ccc(c34)C2=O)cc1 | -0.1 | 0.4 | -1.6 | 1.8 | nt | nt
O=C(Nc1cc(Cl)c(Cl)cc1Cl)c1cnc2n(c1=O)CCS2 | 0.2 | 7.7* | -7.0 | 11.1 | 0.2 | 9.4
CN(C)CC(C)(C)CNCC(=O)Nc1cc(C(F)(F)F)cc(C(F)(F)F)c1 | -0.3 | 6.0* | 40.0 | 5.2 | -0.5 | 0.5
CCN1CCN(Cc2nc(N)nc(Nc3ccccc3)n2)CC1 | 0.0 | 6.1* | 5.2 | 7.7 | 0.5 | 13.2
COC(=O)c1ccc(N2C(=O)c3ccc(NC(C)=O)cc3C2=O)cc1 | 0.0 | 11.1* | 3.9 | 5.0 | -1.3 | -12.1
Cc1ccccc1NC(=O)CSc1nc2cc3c(cc2cc1C#N)OCO3 | -0.1 | 1.3 | -5.9 | 6.0 | nt | nt
CCOC(=O)C1CCCN(c2cc(Nc3ccc(OC)cc3)c3c4c(onc24)-c2ccccc2C3=O)C1 (stereo unspecified) | -0.2 | -0.3 | 20.9 | 5.0 | nt | nt
CC(=O)N1CCc2cc(NCc3ccccc3Cl)ccc21 | 0.2 | 1.4 | 6.0 | -5.1 | nt | nt
CCn1cc(Br)c(C(=O)Nc2cccc(SC)c2)n1 | 0.1 | 6.4* | -2.4 | -25.2 | -0.1 | -7.4
Cc1ccc(-c2noc(CNC(=O)c3cccc(Cl)c3)n2)cc1 | 0.0 | -0.4 | 1.0 | 9.4 | nt | nt
O=C(CN1C(=O)C2(SCC(=O)N2c2ccc(F)c(F)c2)c2ccccc21)NCCc1ccccc1 (stereo unspecified) | 0.3 | 5.4* | 7.0 | -0.7 | -0.3 | -6.5
COCCCNC(=O)c1nc(-c2cccnc2)no1 | 0.1 | -2.9 | 12.2 | -2.4 | nt | nt
Cc1ccc(S(=O)(=O)Nc2cccc(C(N)=O)c2)cc1 | 0.2 | 1.3 | 19.8 | -4.5 | nt | nt
CCOC(=O)CCCN(Cc1ccc(F)cc1)S(=O)(=O)c1ccc(F)c(C)c1 | 0.1 | 3.2 | 13.5 | 4.9 | nt | nt
Cc1cnc(N2CCOCC2)nc1Nc1ccc(N2CCOCC2)cc1 | -0.1 | -0.8 | 15.0 | 5.2 | nt | nt
CSCCCNC(=O)CC1C(=O)NCCN1C1Cc2ccccc2C1 (stereo unspecified) | 0.1 | 4.9* | 10.4 | 3.8 | -0.1 | -0.2
CCOC(=O)c1cnc2cc(C(F)(F)F)ccc2c1Nc1ccc(C(C)C)cc1 | -0.1 | -0.3 | -5.3 | -11.4 | nt | nt
SMILES | FBW7 activator | GPR151 activ | MITF primary | TEAD-YAP inh | GPR151 conf act | GPR119 ag
Cc1cc(CN(C)C(=O)CC2(c3cccc(F)c3)CC(=O)N(Cc3cccnc3)C2=O)n[nH]1 (stereo unspecified) | 0.3 | 12.2* | 13.3 | -0.2 | -0.1 | 6.7
CCCOc1ccc(C2C(C(=O)OC3CCCCC3)=C(C)NC3=C2C(=O)CCC3)cc1OC (stereo unspecified) | 0.8 | 7.2* | 11.7 | 16.7 | -1.1 | -6.4
CC(NS(=O)(=O)c1ccc(OCC(=O)Nc2ccccc2)c(Cl)c1)c1ccccc1 (stereo unspecified) | 0.2 | 6.1* | -20.2 | -2.7 | 0.7 | 4.5
CCOc1ccc(/C=C(\C#N)c2[nH]nc(N)c2C#N)cc1OC | -0.1 | 5.6* | 5.3 | -11.6 | -0.1 | -7.0
N#CC1=C(N)Oc2n[nH]c(-c3ccccc3)c2C1c1ccc([N+](=O)[O-])cc1Cl (stereo unspecified) | 0.2 | 1.0 | 1.3 | -19.5 | nt | nt
CCOc1ccc(C2NC(=O)NC(C)=C2C(=O)Nc2ccccc2C)cc1 (stereo unspecified) | 0.1 | 1.2 | -1.0 | 19.6 | nt | nt
COC(=O)c1ccc(COC(=O)c2ccc(OCc3c(C)noc3C)c(OC)c2)cc1 | 0.1 | -0.2 | 1.1 | -26.5 | nt | nt
CCC(=O)NC(=S)Nc1ccc(NC(=O)c2ccc(OC)cc2)cc1 | 0.1 | 6.6* | -8.8 | 8.3 | 0.2 | 6.7
COc1ccc(CN2CCN(c3ccccc3)CC2)c(OC)c1OC | -0.1 | -0.1 | 26.6 | -6.6 | nt | nt
CCN(CC)c1cc(Nc2ccc(NC(C)=O)cc2)c([N+](=O)[O-])c2nonc12 | 0.1 | 1.7 | 6.4 | 6.9 | nt | nt
CCc1nn(CC(=O)OC(C)C)c(=O)c2cc3oc(C)cc3n12 | 0.0 | 5.4* | 6.6 | -18.6 | -0.6 | -6.0
O=C(COC(=O)C1CC(=O)N(c2ccc(Br)cc2)C1)c1ccc(Br)cc1 (stereo unspecified) | 0.1 | 1.1 | -6.0 | 1.2 | nt | nt
O=C1NCC(O)=C1C=NCCO | -0.1 | 6.2* | 10.9 | 2.6 | 1.0 | 2.9
COc1ccc(CN2CCN(C(=O)c3[nH]c(C)c(C(C)=O)c3C)CC2)c(OC)c1OC | -0.1 | -0.3 | -5.8 | -5.2 | nt | nt
O=C(Nc1ccccc1F)c1c(O)c2cccc3c2n(c1=O)CC3 | 0.0 | 1.0 | -6.5 | -13.5 | nt | nt
COc1cc(Nc2nc(Nc3ncccn3)nc3c2ncn3-c2ccsc2)cc(OC)c1OC | 0.0 | 1.5 | 2.6 | 10.4 | nt | nt
O=S(=O)(/C=C/c1ccccc1)N1CCCC(N2CCN(c3ccccc3)CC2)C1 (stereo unspecified) | -0.2 | 5.6* | 1.5 | 20.4 | 0.3 | 6.5
OCCCNc1ccc2ncc(-c3ccc(F)c(Cl)c3)n2n1 | 0.2 | 1.6 | -11.0 | -3.1 | nt | nt
COCCn1c(C)cc(/C=C2/C(=O)NC(=O)N(Cc3ccco3)C2=O)c1C | -0.3 | -0.1 | 27.9 | 1.3 | nt | nt
Cc1cc(C)cc(C(=O)OCC(=O)N2CCCC2)c1 | 0.3 | -0.2 | 2.9 | -8.8 | nt | nt
N[n+]1cnn(CC(=O)c2ccc(Cl)cc2Cl)c1 | 0.1 | 1.1 | -16.3 | 2.6 | nt | nt
Cc1ccc(OCC(=O)N/N=C\c2cccn2C)c([N+](=O)[O-])c1 | 0.1 | 5.3* | 18.0 | -2.9 | -1.5 | -9.9
Cc1ncoc1C(=O)N1CCCC(N(C)CCc2ccccc2)C1 (stereo unspecified) | -0.1 | -0.1 | -0.4 | -16.1 | nt | nt
Cn1c(=O)c2c(nc(NCCO)n2Cc2ccccc2F)n(C)c1=O | 0.1 | 16.0* | 22.3 | 25.5 | -0.6 | 5.5
COc1ccc(-c2cn3c(C(=O)N4CCc5ccccc54)csc3n2)cc1 | 0.0 | 18.6* | -7.7 | 5.2 | 0.3 | -2.0
Cc1cccc(-c2nc(CS(=O)CC(=O)NC(C)c3ccccc3)c(C)o2)c1 (stereo unspecified) | 0.2 | 7.2* | 14.5 | 3.1 | -0.4 | -0.9
CCC(=O)C1=C(c2cccc([N+](=O)[O-])c2)N(C(=O)CC)n2c(C)nnc2S1 | 0.0 | 0.6 | -10.5 | 7.1 | nt | nt
